Only some compounds are listed: those with a hit (about 1.1% of all), similar ones and a draw of the others.
LRH-1 inv ag: inverse agonists of human LRH-1 (NR5A2) | O00482 | HEK293T StAR-luciferase reporter, LRH-1 transfected, 24 h | AID 602396 | 360,000 tested, 0.13% active | inhibition, % at 3.6 µM;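 active = inhibition above the mean inhibition of all tested compounds plus 3 SD, cut at about 73% in these data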;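 note: 0% = DMSO wells and 100% = reporter-only cells lacking LRH-1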
SRC2 inh: inhibits human steroid receptor coactivator 2; Q15596; HEK293 GAL4-SRC2 luciferase reporter, luminescence; inhibition, % at 9 µM; 370,000 tested, 0.17% active; AID 651957;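 active = inhibition above the mean inhibition of all tested compounds plus 3 SD, set per campaign, cut at about 52% in these data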;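 note: 0% = DMSO treated cells and 100% = cells given Gossypol at 36 µM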
COUP-TFII inh: NR2F2 (human) inhibition, primary screen; 370,000 tested, 0.7% active; HEK293T NGFI-A luciferase reporter, luminescence; inhibition, % at 8.6 µM; AID 686940;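 active = inhibition above a per-plate cutoff, mean inhibition of test wells between control levels plus 3 SD, cut at about 38% in these data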;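 note: cells cotransfected with COUP-TFII expression vector driving the NGFI-A reporter; 0% = median of COUP-TF2 test wells and 100% = reporter-only cells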
NCOA3 inh: inhibits human SRC3 coactivator | HEK293 GAL4-SRC3 luciferase reporter, luminescence | inhibition, % at 3.6 µM | 360,000 tested, 0.17% active;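 active = inhibition above a per-campaign cutoff, the mean of all compounds plus 3 SD, cut at about 60% in these data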;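 note: 0% = DMSO-treated cells and 100% = gossypol-treated cells at 36 µM; higher means less SRC3-driven luciferase light from the GAL4 reporter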
GalR3 antag: human GalR3 antagonism; inhibition, % at 3 µM; O60755; 360,000 tested, 0.44% active; HEK293 GalR3-CNG cAMP membrane potential fluorescence; galR3 body fused to GalR1 C-terminus; AID 651719;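 active = inhibition above the screen-wide average plus 3 SD, cut at about 13% in these data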;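 note: forskolin and galanin both at EC90 stimulate the cells; cAMP rise reported by CNG channel membrane potential dye signal; 0% = forskolin plus galanin with DMSO and 100% = forskolin alone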
Target sequence (O60755 1-299 limits assumed): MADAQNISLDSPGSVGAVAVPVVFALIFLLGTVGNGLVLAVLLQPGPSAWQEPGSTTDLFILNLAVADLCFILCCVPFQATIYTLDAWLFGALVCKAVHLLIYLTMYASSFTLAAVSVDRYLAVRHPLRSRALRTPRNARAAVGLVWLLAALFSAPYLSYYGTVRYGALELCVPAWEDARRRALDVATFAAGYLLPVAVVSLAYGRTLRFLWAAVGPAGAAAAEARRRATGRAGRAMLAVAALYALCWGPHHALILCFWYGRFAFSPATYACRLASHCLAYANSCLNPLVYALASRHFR
NCOA1 inh: inhibitors of human steroid receptor coactivator 1 (SRC1) | 360,000 tested, 0.12% active | AID 588354 | HEK293 GAL4-SRC1 luciferase reporter, luminescence | inhibition, % at 3.6 µM | Q15788;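 active = inhibition above the campaign mean plus 3 SD, with each screening campaign given its own cutoff, cut at about 60% in these data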;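 note: 0% = DMSO treated cells and 100% = gossypol at 36 µM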
Gal4-VP16 ctr: VP16 inhibition counter-screen for COUP-TFII; HEK293 Gal4-VP16 luciferase reporter, luminescence; shares compounds with COUP-TFII inh; inhibition, % at 8.5 µM; 2,500 tested, 25% active; AID 687007; in the data active = inhibition above about 13%
NR2F2 inh conf: confirmation of human COUP-TFII (NR2F2) inhibitors. shares compounds with COUP-TFII inh. HEK293 NGFI-A luciferase reporter, luminescence. inhibition, % at 8.5 µM. 2,500 tested, 45% active. AID 687008;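 active = mean inhibition over three repeats above a set limit taken from the earlier primary screen, cut at about 38% in these data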;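 note: 100% = cells given the luciferase reporter alone without the COUP-TF2 vector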
* hit, by the source's call.

COc1cc(/C=C2\SC(=S)N(CCC(=O)Nc3ccccc3O)C2=O)cc(OC)c1OC was read as LRH-1 inv ag 4, SRC2 inh 2, COUP-TFII inh -6, NCOA3 inh -16, GalR3 antag 0 and NCOA1 inh 0.
For CS(=O)(=O)N1CCc2cc(-c3csc(NC(=O)Cc4cccs4)n3)ccc21 the results were LRH-1 inv ag 43, SRC2 inh -8, COUP-TFII inh 66*, NCOA3 inh 30, GalR3 antag -8, NCOA1 inh 11, Gal4-VP16 ctr -4 and NR2F2 inh conf 35.
O=C(Nc1ccc(-c2nc3ccccc3s2)cc1)c1cc(-n2cnnc2)ccc1Cl was read as LRH-1 inv ag 25, SRC2 inh -24, COUP-TFII inh 70*, NCOA3 inh -4, GalR3 antag -9, NCOA1 inh -16, Gal4-VP16 ctr -16 and NR2F2 inh conf 52*.
For COc1ccc(N(CC(=O)NC2CCCC2)C(=O)Cn2nnc(-c3ccc(C)o3)n2)cc1 the results were LRH-1 inv ag 17, SRC2 inh 4, COUP-TFII inh 1, NCOA3 inh 0, GalR3 antag -7 and NCOA1 inh 0.
Screening CC(C)CC(=O)NC(=S)N1CCCCCC1 returned LRH-1 inv ag 5, SRC2 inh 3, COUP-TFII inh 7, NCOA3 inh 3, GalR3 antag 4 and NCOA1 inh -9.
Screening O=C1CC(c2ccc3c(c2)OCCO3)Oc2ccc([N+](=O)[O-])cc21 (stereo not drawn) returned LRH-1 inv ag 43, SRC2 inh -1, COUP-TFII inh 42*, NCOA3 inh 53, GalR3 antag 0, NCOA1 inh 57, Gal4-VP16 ctr 20* and NR2F2 inh conf 67*.
For CCOC(=O)c1ccc(NC(=O)COc2ccc(S(=O)(=O)NC(C)CC)cc2)cc1 (stereo not drawn) the results were LRH-1 inv ag 15, SRC2 inh -1, COUP-TFII inh 47*, NCOA3 inh -4, GalR3 antag -3, NCOA1 inh 4, Gal4-VP16 ctr 0 and NR2F2 inh conf 26.
O=C(c1ccc(OCC2CCCO2)cc1)N1CCN(S(=O)(=O)c2cccc(F)c2)CC1 (stereo not drawn) was read as LRH-1 inv ag 8, SRC2 inh -7, COUP-TFII inh -2, NCOA3 inh 20, GalR3 antag -2 and NCOA1 inh -1.
Screening Cc1oc(-c2cc(F)ccc2F)nc1CN1CCN(c2ncnc3ccccc23)CC1 returned LRH-1 inv ag 16, SRC2 inh 22, COUP-TFII inh 43*, NCOA3 inh 28, GalR3 antag -9, NCOA1 inh 6, Gal4-VP16 ctr 1 and NR2F2 inh conf 23.
Screening CN(CC(=O)Nc1cccc(F)c1)C(=O)c1cccc(S(=O)(=O)N2CCN(c3ccc(F)cc3)CC2)c1 returned LRH-1 inv ag -17, SRC2 inh 28, COUP-TFII inh 42*, NCOA3 inh 15, GalR3 antag -7, NCOA1 inh 5, Gal4-VP16 ctr 4 and NR2F2 inh conf 14.
Screening Cn1nc(C(C)(C)C)cc1C(=O)N1CCCCC1c1cc(C(=O)NCc2ccc(F)cc2)no1 (stereo not drawn) returned LRH-1 inv ag 17, SRC2 inh 1, COUP-TFII inh 38*, NCOA3 inh -4, GalR3 antag -7, NCOA1 inh 4, Gal4-VP16 ctr 3 and NR2F2 inh conf 17.
`O=C(Nc1nc(-c2ccc(F)cc2)cs1)C1CCN(C(=O)c2ccc(F)cc2)CC1` gave LRH-1 inv ag 1, SRC2 inh 30, COUP-TFII inh 58*, NCOA3 inh 2, GalR3 antag -8, NCOA1 inh 3, Gal4-VP16 ctr 4 and NR2F2 inh conf 46*.
For O=C(C[n+]1ccccc1)N/N=C/c1ccccc1F the results were LRH-1 inv ag 8, SRC2 inh -29, COUP-TFII inh 3, NCOA3 inh 16, GalR3 antag -4 and NCOA1 inh 2.

Assay outcomes: PubChem BioAssay, The Scripps Research Institute Molecular Screening Center
